Compound activity (PubChem)
Pf growth 96h – Primary qHTS for delayed death inhibitors of the malarial parasite plastid, 96 hour incubation | P. falciparum luciferase reporter growth, 96 h | Potency, µM (doses to about 28.7 µM), usual class: inhibitors | 6.9% of 320,000 active; active = well fitted inhibition curve with a large enough effect; inconclusive = small, poorly fitted or top-dose-only effect, or another doubt; inactive = no such curve, though single readings can be large or run the other way
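Erythrocytes infected with luciferase-expressing P. falciparum were dispensed at 2% hematocrit and 0.05% parasitemia (final), then incubated with compounds 96 hours at 37 C in 5% CO2. Luminescence after detection reagent addition reported growth.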
Pf growth 48h – Primary qHTS for delayed death inhibitors of the malarial parasite plastid, 48 hour incubation; P. falciparum luciferase growth in erythrocytes, 48 h; Potency, µM (top dose mostly 28.7 µM), actives largely listed as inhibitors; AID 504832, 2011; 5.9% of 310,000 active; active = well fitted inhibition curve with a large enough effect; inconclusive = small, poorly fitted or top-dose-only effect, or another doubt; inactive = no such curve, though single readings can be large or run the other way
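Growth was read as firefly luciferase luminescence after a 48 h, 37 C, 5% CO2 exposure of compounds to reporter-bearing P. falciparum cultures (0.1% parasitemia, 2% hematocrit final) in Albumax-supplemented RPMI 1640.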
NS1 inh – qHTS Assay for Inhibitors of Influenza NS1 Protein Function. Potency, µM (titrated, usually from 46.1 µM). 0.4% of 270,000 active; also: actives are rising curves; nearly all actives have a fitted effect of over 50% in size
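A cell-based growth assay was used: compounds that relieve NS1-induced slow growth of budding yeast raise OD600. Assay medium was yeast nitrogen base with ammonium sulphate and -URA supplement, pH 6.0, with 2% galactose.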
Shiga toxin inh – A qHTS for Small Molecule Inhibitors of Shiga Toxin; inhibition, % at 38.7 µM; 9.2% of 290,000 active; Vero cells, Shiga toxin protein synthesis inhibition reporter; in the data active = inhibition mostly above about 28%, no sharp cut-off; inactive = mostly below about 43%
Cycloheximide cs – Cycloheximide Counterscreen for Small Molecule Inhibitors of Shiga Toxin; cell reporter, cycloheximide protein synthesis inhibition counterscreen; max response, %; 12% of 300,000 active; in the data active = max response mostly above about 13%, no sharp cut-off; inactive = mostly below about 14%; also: read at 38.3 µM for the half of the compounds with a filed dose
Flu NS1 inh – Assay for Inhibitors of Influenza NS1 Protein Function: Hit Validation. shares compounds with NS1 inh. influenza NS1 function cell assay, 15-point titration. activity change, negative = inhibition, % at 32.9 µM. 1,400 tested, under 10 active. AID 492980, 2010
Flu PR8 replic – Assay for Inhibitors of Influenza NS1 Protein Function: Influenza virus replication assay in MDCK cells infected with virus A/PR/8/34 | virus titer (log TCID50), log10 TCID50 at 5 µM | MDCK infected influenza A/PR/8/34, virus titer TCID50; stronger effect = lower value | 30% of 95 active | shares compounds with NS1 inh; call rule not given here
Hits are given with their value; n = inactive; u = inconclusive; x = no result shown; + = active, no number; [ ] = another dose, or the depositor's remark. Compounds with a hit are over-represented: about 21% of the library has one in this group of screens. Unless noted, calls follow the shape of the full dose curve.

SMILES	Pf growth 96h	Pf growth 48h	NS1 inh	Shiga toxin inh	Cycloheximide cs	Flu NS1 inh	others
O=C(Nc1ccc(S(=O)(=O)N2CCCC2)cc1)c1cc(=O)c2ccccc2o1	u	n	n	n	n	x
COCCn1nnnc1C(c1cc2ccc(OC)cc2[nH]c1=O)N1CCN(C2CCCCC2)CC1 (configuration not stated)	u	u	4.47µM	n	n	n	Flu PR8 replic=7.5
CC(=O)c1ccc(N2C(=O)C3C(C2=O)C(C(=O)c2ccc(Cl)cc2)N2CCCC32)cc1 (configuration not stated)	n	u	n	n	n	x
O=C1CCC/C(=N/NC(=O)c2ccc(CN3c4cccc5cccc(c45)S3(=O)=O)cc2)C1	u	n	14.1µM	n	n	n
Cc1cccc(NC(=O)CSc2nnc(Cc3ccccc3)o2)c1	n	n	n	n	n	x
O=[N+]([O-])c1cc(CSC2=NCCN2)ccc1O	n	n	n	n	n	x
CCn1cc(CCCC(=O)NCc2cccc(OC)c2)c2ccccc21	u	u	n	n	n	x
COc1ccccc1OCCC(=O)N1CCN(c2ccccc2OC)CC1	n	n	n	n	n	x
CCOc1ccc2c(c1)C(c1ccccc1)=NNC(c1ccccc1)=N2	n	u	11µM	57	45	n
CC(=O)c1ccc(NC(=O)COC(=O)c2c3c(nc4ccccc24)/C(=C\c2cccs2)CCC3)cc1	u	u	u	n	14.7	n
O=C1[C@H]2[C@H]3C=C[C@@H](C4[C@H]3[C@@H]3C(=O)N(CN5CCSCC5)C(=O)[C@H]43)[C@H]2C(=O)N1CN1CCSCC1 (some centres not stated)	x	x	n	x	x	x
O=P(O)(CCP(=O)(O)c1ccccc1)c1ccccc1	x	x	n	x	x	x
Cc1ccc(C(C(=O)NCc2ccc(F)cc2)N(CCCO)C(=O)C2COc3ccccc3O2)o1 (configuration not stated)	n	u	n	n	n	x
CC(C)(C)OC(=O)[C@H](Cc1ccccc1)NC(=O)c1nc[nH]c1C(=O)NCC(=O)OCc1ccccc1	n	n	11.2µM	n	n	n
Cc1cc(C)cc(N=C2NC(=O)/C(=C/c3cccs3)S2)c1	u	n	n	n	n	x
Cn1cnnc1SCC(=O)Nc1ccc(S(N)(=O)=O)cc1	n	n	n	n	n	x
CCCCNC(=O)c1onc(CSc2ccc(C(C)C)cc2)c1C(=O)O	n	n	n	n	n	x
Cn1cccc1Cc1nnc(SCC(=O)Nc2ccccc2F)n1CCc1ccccc1	n	13µM	7.1µM	n	n	n
Cc1cc(C)c(NC(=O)Cn2c(=O)n(-c3ccc(CC(=O)NCC4CCCO4)cc3)c(=O)c3ccccc32)c(C)c1 (configuration not stated)	n	n	x	n	n	x
Cc1ccc(NC(=O)CC(=O)c2ccc([N+](=O)[O-])cc2)cc1S(=O)(=O)Nc1cccc(Cl)c1	u	u	14.1µM	n	n	n	Flu PR8 replic=7.5
COc1ccc(C(=O)N/C(=C/c2cccc3ccccc23)C(=O)NCCc2c[nH]c3ccccc23)cc1OC	u	u	11.2µM	n	n	u
COc1ccc(-c2ccc(-c3nc4c(c(=O)[nH]c(=O)n4Cc4ccccc4)n3C)o2)c([N+](=O)[O-])c1	u	u	3.5µM	n	n	n
O=C(O)c1cccc(Cn2c(Cl)c(/C=N/NC(=O)c3ccc(O)cc3)sc2=O)c1	n	n	n	n	n	x
COc1ccc2c(c1)c(CC(=O)Nc1cc(C)ccc1C)c(C)n2C(=O)c1ccc(Cl)cc1	11.7µM	u	u	n	n	n
NNC(=O)CNC(c1ccccc1)c1cc(Br)ccc1NC(=O)CCN1CCOCC1 (configuration not stated)	9.3µM	12µM	10µM	n	n	u
SMILES	Pf growth 96h	Pf growth 48h	NS1 inh	Shiga toxin inh	Cycloheximide cs	Flu NS1 inh	others
Cc1ccc(C)c(S(=O)(=O)N2CCN(C(=O)c3cncc(Br)c3)CC2)c1	n	u	n	n	n	x
Cc1ccc(S(=O)(=O)N2CCC(NC(=O)C3CCCCC3)CC2)cc1	n	n	u	n	n	x
Cc1ccc2nc(NNC(=O)c3ccc(S(=O)(=O)N4CCc5ccccc5C4)cc3)sc2c1	2.94µM	1.85µM	10µM	n	n	u
CCOc1ccc(NC(=S)N(CCN2CCOCC2)Cc2cc3cc4c(cc3[nH]c2=O)OCCO4)cc1	u	u	n	n	n	x
Cc1csc(SCC(=O)Nc2nncs2)n1	n	n	u	n	n	n
C[C@H](NC(=O)c1nc[nH]c1C(=O)N[C@@H](Cc1ccccc1)C(=O)OCc1ccccc1)C(=O)OC(C)(C)C	u	7.38µM	10µM	n	n	n
CCOC(=O)c1sc(-c2ccccc2)cc1NC(=O)Nc1ccccc1	u	n	n	n	n	x
Oc1ccc(/C=N/Nc2nc(N3CCCCCC3)nc(N3CCCCCC3)n2)c(O)c1	n	u	x	n	n	x
CC(C)Cc1nnc(NC(=O)CN2C(=O)c3ccccc3C2=O)s1	u	n	n	n	n	x
O=C(Cn1c(=O)[nH]c2ccccc2c1=O)Nc1ccc2c(c1)OCO2	n	n	n	n	n	x
O=C1CC(Sc2ccc(Cl)cc2)C(=O)N1c1ccc2c(c1)OCCO2 (configuration not stated)	u	n	n	n	n	x
Cc1ccc(/C=C/C2=NN(Cc3ccccc3)C(=O)CC2)cc1	x	n	n	n	n	x
C(=N\N1CCN(Cc2cccc3ccccc23)CC1)/c1cccnc1	u	n	10µM	n	n	n
COc1cccc(-c2cc(-c3cccnc3)nc(N)c2C#N)c1	n	n	n	n	n	x
Cc1cc(C(=O)NCC(=O)OCC(=O)NCCc2ccccc2)ccc1[N+](=O)[O-]	n[5.75 µM]	n	n	n	n	x
O=C(CSc1nnc(CNC(=O)c2cccs2)o1)NCCc1ccccc1	n	n	n	n	n	x
O=C(N/N=C/c1c[nH]c2ccccc12)c1cc(-c2ccc3ccccc3c2)n[nH]1	n	n	u	64.2	49.5	n
COc1cccc(N2C(=O)C3CCCN3C2c2ccc(Cl)cc2)c1 (configuration not stated)	n	x	n	n	n	x
COc1cccc(CN2CC(O)=C(c3nc(-c4ccc(Cl)cc4)cs3)C2=N)c1	n	n	5.01µM	n	n	n
Cc1ccc(/C=C/C(=O)Oc2ccc(C#N)cc2)o1	n	n	u	n	n	n	Flu PR8 replic=7.5
CCN(CC)C(=O)CSc1nc2ccccc2c(=O)n1-c1ccccc1OC	n	u	35µM	n	n	n
O=c1c(O)c(-c2cc(O)c(O)c(O)c2)oc2cc(O)ccc12	x	x	x	n	n	x
